# Results published in PubChem BioAssay (EPA / NIEHS).
# Records with an inconclusive call do not appear. The source made the active and inactive calls. How the source made its calls: active means hit-call score of the fitted dose curve at least 0.9, where 1 is the maximum; inconclusive means response in the unintended direction; inactive means score below 0.9.
# Key:
# [1] = biological target: Estrogen receptor (Homo sapiens) + Estrogen receptor beta (Homo sapiens) (UniProt P03372+Q92731); assay: OT_ER_ERaERb_1440: Odyssey Thera (OT) 24-hour HEK293T Protein-Complementation Assay for Estrogen Receptor-alpha/-beta Homodimer (AID 2283356);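 further: heteromer of ER alpha and ER beta binding domains; hits raise reporter fluorescence and both agonists and antagonists give an increase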
# How it was run: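 Heterodimerisation of ERα (aa 310-547) and ERβ (aa 263-489) ligand binding domains was tracked as fluorescence gain in stably transfected HEK293T cells following 24 h dosing, normalised to DMSO controls.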
# [2] = biological target: Estrogen receptor beta (Homo sapiens) (UniProt Q92731); assay: OT_ER_ERbERb_0480: Odyssey Thera (OT) 8-hour HEK293T Protein-Complementation Assay for Estrogen Receptor-beta/-beta Homodimer (AID 2283357);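 further: active means signal gain over DMSO baseline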
# Estrogen receptor beta (Homo sapiens), sequence (Q92731 whole entry, looked up, the tested form may be a part): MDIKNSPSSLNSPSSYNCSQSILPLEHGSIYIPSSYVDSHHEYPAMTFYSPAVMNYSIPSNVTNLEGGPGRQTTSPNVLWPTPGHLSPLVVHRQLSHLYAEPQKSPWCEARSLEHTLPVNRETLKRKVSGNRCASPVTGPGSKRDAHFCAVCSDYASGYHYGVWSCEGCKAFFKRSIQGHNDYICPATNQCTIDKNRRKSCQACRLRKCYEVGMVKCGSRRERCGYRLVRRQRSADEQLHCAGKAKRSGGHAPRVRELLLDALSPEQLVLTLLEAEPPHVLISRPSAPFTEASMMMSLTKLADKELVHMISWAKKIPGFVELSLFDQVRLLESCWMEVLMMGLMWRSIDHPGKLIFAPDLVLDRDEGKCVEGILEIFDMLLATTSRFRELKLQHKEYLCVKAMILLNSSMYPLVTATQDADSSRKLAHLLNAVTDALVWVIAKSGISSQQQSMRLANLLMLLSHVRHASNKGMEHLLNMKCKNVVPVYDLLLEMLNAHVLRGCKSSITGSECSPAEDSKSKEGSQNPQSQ
# How it was run: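 Cells (HEK293T, stable ER-beta LBD PCA pair) are treated 8 hours, fixed and Draq5-stained; signal is fluorescence intensity increase relative to vehicle, fitted in the gain direction.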
# [3] = biological target: rat Mineralocorticoid Receptor (MR), Nr3c2 (gene 25672) (UniProt P22199); assay: NVS_NR_rMR: NovaScreen (NVS) Nuclear Receptor Binding Assay for rat Mineralocorticoid Receptor (MR) (AID 2283355)
# rat Mineralocorticoid Receptor (MR), Nr3c2 (gene 25672), sequence (P22199 whole entry, looked up): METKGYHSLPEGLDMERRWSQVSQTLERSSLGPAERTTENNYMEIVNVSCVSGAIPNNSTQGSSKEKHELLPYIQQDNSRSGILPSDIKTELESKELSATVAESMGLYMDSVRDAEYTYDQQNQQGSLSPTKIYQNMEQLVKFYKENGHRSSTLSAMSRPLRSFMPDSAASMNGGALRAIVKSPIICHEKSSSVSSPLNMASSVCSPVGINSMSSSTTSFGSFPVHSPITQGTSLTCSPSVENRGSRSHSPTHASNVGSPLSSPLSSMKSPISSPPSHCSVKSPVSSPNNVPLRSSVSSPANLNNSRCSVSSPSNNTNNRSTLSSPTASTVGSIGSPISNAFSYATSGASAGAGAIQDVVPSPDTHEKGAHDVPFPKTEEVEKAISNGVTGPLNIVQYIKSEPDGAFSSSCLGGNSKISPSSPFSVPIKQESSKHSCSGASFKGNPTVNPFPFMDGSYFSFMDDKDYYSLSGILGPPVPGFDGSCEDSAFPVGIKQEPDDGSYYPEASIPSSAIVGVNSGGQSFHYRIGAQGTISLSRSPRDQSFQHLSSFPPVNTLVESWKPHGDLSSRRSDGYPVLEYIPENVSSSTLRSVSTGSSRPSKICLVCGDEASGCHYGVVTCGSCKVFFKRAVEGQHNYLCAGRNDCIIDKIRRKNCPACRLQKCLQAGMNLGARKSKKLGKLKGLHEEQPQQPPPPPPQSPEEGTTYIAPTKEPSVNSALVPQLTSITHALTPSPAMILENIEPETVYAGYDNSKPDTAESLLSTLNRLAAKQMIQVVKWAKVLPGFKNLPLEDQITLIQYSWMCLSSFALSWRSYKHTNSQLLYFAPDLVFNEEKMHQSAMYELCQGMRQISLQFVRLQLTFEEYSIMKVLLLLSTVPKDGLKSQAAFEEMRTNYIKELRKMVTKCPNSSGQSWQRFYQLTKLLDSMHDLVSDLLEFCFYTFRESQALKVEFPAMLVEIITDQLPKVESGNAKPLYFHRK
# How it was run: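 Adrenalectomized rat brain supernatant was dosed with test chemical, then radioligand binding was measured by scintillation counting at 24 h. Initial testing ran in duplicate at 25 uM, followed by concentration series for actives.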
# [4] = biological target: human Peroxisome Proliferator-activated Receptor alpha (PPARa), PPARA (gene 5465) (UniProt Q07869); assay: NVS_NR_hPPARa: NovaScreen (NVS) Nuclear Receptor Binding Assay for human Peroxisome Proliferator-activated Receptor alpha (PPARa) (AID 2283359);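 further: activity means loss of TR-FRET signal versus DMSO baseline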
# human Peroxisome Proliferator-activated Receptor alpha (PPARa), PPARA (gene 5465), sequence (Q07869 whole entry, looked up): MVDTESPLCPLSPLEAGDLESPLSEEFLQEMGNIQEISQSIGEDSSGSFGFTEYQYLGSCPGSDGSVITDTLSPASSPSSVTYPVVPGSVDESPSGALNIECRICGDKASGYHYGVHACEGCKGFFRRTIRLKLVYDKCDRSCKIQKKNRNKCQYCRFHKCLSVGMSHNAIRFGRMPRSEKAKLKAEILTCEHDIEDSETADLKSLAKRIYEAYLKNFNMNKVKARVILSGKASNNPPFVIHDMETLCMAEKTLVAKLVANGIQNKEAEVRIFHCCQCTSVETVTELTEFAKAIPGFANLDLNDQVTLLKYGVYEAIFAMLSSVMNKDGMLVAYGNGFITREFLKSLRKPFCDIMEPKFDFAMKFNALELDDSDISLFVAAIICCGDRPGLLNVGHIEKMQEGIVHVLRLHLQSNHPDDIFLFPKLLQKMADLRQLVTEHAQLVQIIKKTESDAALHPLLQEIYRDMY
# How it was run: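 Chemicals were first screened in duplicate at 25 uM, and active ones were retested across concentration series. Binding was monitored by TR-FRET one hour after dosing, with decreased signal against DMSO counted as activity.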
# [5] = biological target: Retinoic acid receptor alpha (Homo sapiens) (UniProt P10276); assay: NVS_NR_hRAR_Antagonist: NovaScreen (NVS) Nuclear Receptor Binding Assay for human Retinoic Acid Alpha Receptor Antagonism (RAR) (AID 2283358)
# Retinoic acid receptor alpha (Homo sapiens), sequence (P10276 whole entry, looked up): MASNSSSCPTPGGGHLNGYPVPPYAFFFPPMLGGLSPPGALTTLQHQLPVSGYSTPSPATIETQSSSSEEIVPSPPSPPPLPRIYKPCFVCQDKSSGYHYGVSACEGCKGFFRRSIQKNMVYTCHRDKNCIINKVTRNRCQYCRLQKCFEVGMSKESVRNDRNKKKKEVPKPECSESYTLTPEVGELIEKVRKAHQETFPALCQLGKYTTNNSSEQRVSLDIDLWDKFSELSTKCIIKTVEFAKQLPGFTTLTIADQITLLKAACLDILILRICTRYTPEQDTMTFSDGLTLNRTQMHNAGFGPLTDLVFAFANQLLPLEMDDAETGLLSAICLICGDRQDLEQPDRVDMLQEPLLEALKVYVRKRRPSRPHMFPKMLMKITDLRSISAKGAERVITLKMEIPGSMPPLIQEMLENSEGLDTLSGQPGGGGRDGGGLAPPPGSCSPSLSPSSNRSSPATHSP
# How it was run: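 TR-FRET, cell-free, antagonist format; 2 h incubation after dosing; DMSO = baseline; signal loss fitted; 25 uM duplicate primary, then conc. series.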
# [6] = biological target: Retinoic acid receptor alpha (Homo sapiens) (UniProt P10276); assay: NVS_NR_hRARa_Agonist: NovaScreen (NVS) Nuclear Receptor Binding Assay for human Retinoic Acid Alpha Receptor Agonism (RAR) (AID 2283361)
# How it was run: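 Readout is time-resolved fluorescence resonance energy transfer after a 2 h exposure of cell-free extracted receptor protein. Initial testing used 25 uM in duplicate, with concentration-response follow-up for active chemicals.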
# [7] = biological target: human Thyroid Receptor Alpha (TRa), THRA (gene 7067) (UniProt P10827); assay: NVS_NR_hTRa_Antagonist: NovaScreen (NVS) Nuclear Receptor Binding Assay for human Thyroid Receptor Alpha Antagonism (TRa) (AID 2283362);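 further: activity is loss of signal relative to DMSO baseline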
# How it was run: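 Chemicals were first screened in duplicate at 25 uM, then actives were retested in concentration series. Binding to the extracted receptor was measured 1 h after dosing by AlphaLISA chemiluminescence, with decreased signal versus DMSO scored as activity.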
# PGR (gene 5241) = PGR (gene 5241) (UniProt P06401); assay: NVS_NR_hPR: NovaScreen (NVS) Nuclear Receptor Binding Assay for human Progestron Receptor (PR) (AID 2283360);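 further: active means loss of bound radioligand signal versus DMSO baseline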
# PGR (gene 5241), sequence (P06401 whole entry, looked up): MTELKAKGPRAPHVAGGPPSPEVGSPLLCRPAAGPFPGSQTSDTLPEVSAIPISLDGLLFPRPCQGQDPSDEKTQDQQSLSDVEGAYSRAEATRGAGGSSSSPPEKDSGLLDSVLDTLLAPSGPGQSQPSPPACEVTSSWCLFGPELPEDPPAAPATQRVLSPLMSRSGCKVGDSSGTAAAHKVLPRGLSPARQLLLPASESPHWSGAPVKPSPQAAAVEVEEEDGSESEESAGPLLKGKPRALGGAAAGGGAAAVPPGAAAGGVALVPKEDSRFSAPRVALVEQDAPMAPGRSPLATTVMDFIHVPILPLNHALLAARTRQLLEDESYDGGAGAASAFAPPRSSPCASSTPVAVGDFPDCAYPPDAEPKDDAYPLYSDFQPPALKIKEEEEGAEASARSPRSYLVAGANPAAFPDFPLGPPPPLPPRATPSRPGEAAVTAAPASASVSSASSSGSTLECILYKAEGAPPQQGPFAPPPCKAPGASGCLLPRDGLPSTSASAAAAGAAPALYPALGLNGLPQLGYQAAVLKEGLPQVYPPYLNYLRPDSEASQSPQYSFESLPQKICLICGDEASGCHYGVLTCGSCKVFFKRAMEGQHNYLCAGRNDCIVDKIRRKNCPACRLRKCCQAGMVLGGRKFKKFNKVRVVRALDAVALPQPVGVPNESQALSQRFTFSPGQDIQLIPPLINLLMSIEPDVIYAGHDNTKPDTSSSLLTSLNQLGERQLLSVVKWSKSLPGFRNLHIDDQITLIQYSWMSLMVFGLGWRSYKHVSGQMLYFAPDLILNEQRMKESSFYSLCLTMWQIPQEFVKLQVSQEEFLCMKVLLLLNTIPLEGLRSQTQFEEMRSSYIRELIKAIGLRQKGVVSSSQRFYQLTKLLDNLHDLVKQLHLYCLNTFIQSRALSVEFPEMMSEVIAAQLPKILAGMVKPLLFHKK
# How it was run: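 T47D-derived receptor preparation, cell-free, with tritiated or iodinated radioligand displacement measured by scintillation 18 h post-dosing. Single 25 uM duplicate screen, then concentration series; signal loss relative to DMSO.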
# [8] = biological target: Glucocorticoid receptor (Homo sapiens) (UniProt P04150); assay: NVS_NR_hGR: NovaScreen (NVS) Nuclear Receptor Binding Assay for human Glucocorticoid Receptor (GR) (AID 2283363);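 on AC50: activity is loss of specific radioligand binding signal relative to DMSO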
# Glucocorticoid receptor (Homo sapiens), sequence (P04150 whole entry, looked up): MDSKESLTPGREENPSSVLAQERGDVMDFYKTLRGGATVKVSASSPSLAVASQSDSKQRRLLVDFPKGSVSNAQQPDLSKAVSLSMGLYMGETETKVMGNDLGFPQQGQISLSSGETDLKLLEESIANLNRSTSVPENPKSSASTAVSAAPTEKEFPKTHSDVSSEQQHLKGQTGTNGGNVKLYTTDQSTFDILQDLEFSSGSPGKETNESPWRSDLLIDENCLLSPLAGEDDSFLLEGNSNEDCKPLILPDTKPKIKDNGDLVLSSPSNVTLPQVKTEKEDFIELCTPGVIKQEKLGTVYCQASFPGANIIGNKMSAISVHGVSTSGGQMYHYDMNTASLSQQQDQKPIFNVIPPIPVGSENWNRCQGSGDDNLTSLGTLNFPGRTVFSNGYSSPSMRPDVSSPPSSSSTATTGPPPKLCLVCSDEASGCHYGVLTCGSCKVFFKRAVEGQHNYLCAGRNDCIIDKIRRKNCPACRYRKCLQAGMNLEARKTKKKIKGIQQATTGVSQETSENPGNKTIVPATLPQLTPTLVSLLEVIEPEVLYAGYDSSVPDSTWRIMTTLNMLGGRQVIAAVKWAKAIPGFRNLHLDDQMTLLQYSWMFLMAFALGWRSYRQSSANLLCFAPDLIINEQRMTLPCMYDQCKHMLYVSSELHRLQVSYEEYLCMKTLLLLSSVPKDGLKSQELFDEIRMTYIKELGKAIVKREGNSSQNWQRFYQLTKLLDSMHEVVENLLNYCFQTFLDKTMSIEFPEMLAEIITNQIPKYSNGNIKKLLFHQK
# How it was run: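 Competitive displacement of a labelled ligand was measured on cell-free receptor preparations after 16 h exposure. Initial testing used 25 uM in duplicate with plate controls; confirmed actives went into concentration series.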
# [9] = biological target: Nuclear receptor subfamily 1 group I member 2 (Homo sapiens) (UniProt O75469); assay: NVS_NR_hPXR: NovaScreen (NVS) Nuclear Receptor Binding Assay for human Pregnane X Receptor (PXR) (AID 2283365);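 further: a drop in FRET signal versus DMSO baseline means the compound binds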
# Nuclear receptor subfamily 1 group I member 2 (Homo sapiens), sequence (O75469 whole entry, looked up): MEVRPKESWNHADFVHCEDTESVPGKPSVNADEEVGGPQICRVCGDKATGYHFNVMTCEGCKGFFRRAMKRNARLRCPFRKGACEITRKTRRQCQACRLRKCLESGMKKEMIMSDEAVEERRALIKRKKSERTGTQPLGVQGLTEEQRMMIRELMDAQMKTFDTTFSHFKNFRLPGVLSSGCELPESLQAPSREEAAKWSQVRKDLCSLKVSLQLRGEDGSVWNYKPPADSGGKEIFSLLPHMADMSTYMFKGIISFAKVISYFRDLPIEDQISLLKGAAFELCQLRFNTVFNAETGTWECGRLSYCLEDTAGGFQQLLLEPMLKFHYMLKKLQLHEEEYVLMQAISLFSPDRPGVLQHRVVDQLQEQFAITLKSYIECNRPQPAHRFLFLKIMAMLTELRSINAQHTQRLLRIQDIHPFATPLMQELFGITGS
# How it was run: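 Binding was measured by time-resolved fluorescence resonance energy transfer after a 2 h exposure of extracted human PXR protein without cells. Compounds were first tested at 25 uM in duplicate, with concentration series for actives; DMSO defined baseline.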
structure (smiles),measurement,setting,value
COCCOCCOC,outcome,[1],inactive
same,outcome,[2],inactive
CCCCCCCCCCCCCO,outcome,[1],inactive
same,outcome,[2],inactive
Cc1ccc(C)c(C)c1,outcome,[1],inactive
same,outcome,[2],inactive
COc1cc(C=O)ccc1O,outcome,[1],inactive
same,outcome,[2],inactive
C[C@]12C=CC(=O)C=C1CC[C@@H]1[C@@H]2C(=O)C[C@@]2(C)[C@H]1CC[C@]2(O)C(=O)CO,AC50,[3],0.178 µM (active)
same,outcome,[2],inactive
NCC1(Cc2noc(=O)[nH]2)CCCCC1,outcome,[1],inactive
same,outcome,[2],inactive
CCCCCCCCCCO,outcome,[1],inactive
same,outcome,[2],inactive
same,outcome,[4],inactive
CCCCN(CCCC)CCCC,outcome,[1],inactive
same,outcome,[2],inactive
O=C(O)CCCCC(=O)O,outcome,[1],inactive
same,outcome,[2],inactive
CCCCCCOCCO,outcome,[1],inactive
O=c1c(O)c(-c2ccc(O)c(O)c2)oc2cc(O)cc(O)c12,AC50,[1],24.8 µM (active)
same,AC50,[2],2.32 µM (active)
same,outcome,[4],inactive
CCc1c(C(=O)NN2CCCCC2)nn(-c2ccc(Cl)cc2Cl)c1-c1ccc(Br)cc1,outcome,[1],inactive
same,outcome,[2],inactive
same,outcome,[5],inactive
CCCCCC(=O)O,outcome,[1],inactive
same,outcome,[2],inactive
Nc1nc(N)c2nc(CNc3ccc(C(=O)N[C@@H](CCC(=O)O)C(=O)O)cc3)cnc2n1,outcome,[1],inactive
same,outcome,[2],inactive
CCCCCCCCCCC,outcome,[1],inactive
CCCCCCCCCCCC(=O)OC,outcome,[1],inactive
CCCCOC(=O)CCCCCCCCC(=O)OCCCC,outcome,[1],inactive
same,outcome,[2],inactive
same,outcome,[4],inactive
same,outcome,[6],inactive
same,outcome,[7],inactive
O=c1[nH]cc(F)c(=O)[nH]1,outcome,[3],inactive
same,outcome,[1],inactive
same,outcome,[2],inactive
CCCCCCCC=O,outcome,[1],inactive
same,outcome,[2],inactive
same,outcome,[4],inactive
same,outcome,PGR (gene 5241),inactive
CC1=C(/C=C/C(C)=C/C=C/C(C)=C/CO)C(C)(C)CCC1,outcome,[1],inactive
same,outcome,[2],inactive
same,outcome,[5],inactive
same,outcome,[4],inactive
same,outcome,[6],inactive
Cc1oc(-c2ccccc2)nc1CCOc1cccc2c1ccn2CCC(=O)O,outcome,[1],inactive
CN1CCCC1=O,outcome,[1],inactive
CCOC(=O)CCC(=O)OCC,AC50,[3],25 µM (active)
same,outcome,[1],inactive
same,outcome,[2],inactive
same,outcome,[8],inactive
Cc1ccc(N(C)C)cc1,outcome,[1],inactive
O=C(O)Cc1ccccc1Nc1c(Cl)cccc1Cl,outcome,[1],inactive
O=[N+]([O-])C(CO)(CO)CO,outcome,[1],inactive
CC(C)(C)c1cc(O)c(C(C)(C)C)cc1O,outcome,[1],inactive
same,outcome,[2],inactive
NS(=O)(=O)c1cc2c(cc1Cl)NCNS2(=O)=O,outcome,[1],inactive
same,outcome,[2],inactive
Cc1cccc([N+](=O)[O-])c1C,outcome,[1],inactive
same,outcome,[2],inactive
Clc1cc(Cl)c(Cl)cc1Cl,outcome,[1],inactive
same,outcome,[2],inactive
C[Si]1(C)O[Si](C)(C)O[Si](C)(C)O[Si](C)(C)O1,outcome,[1],inactive
same,outcome,[2],inactive
Oc1ccc2c(c1)OC[C@@H](N1CCC(O)(c3ccc(F)cc3)CC1)[C@H]2O,outcome,[1],inactive
same,outcome,[2],inactive
same,outcome,[4],inactive
same,outcome,PGR (gene 5241),inactive
CC(=O)Oc1ccccc1C(=O)O,outcome,[1],inactive
same,outcome,[2],inactive
C1CCC(SSC2CCCCC2)CC1,outcome,[1],inactive
same,AC50,[2],34.1 µM (active)
Cc1cccc(Nc2cc(Cl)nc(SCC(=O)O)n2)c1C,outcome,[1],inactive
same,outcome,[2],inactive
Cc1ccc(C(C)C)c(O)c1,outcome,[1],inactive
same,AC50,[2],33.9 µM (active)
same,outcome,[4],inactive
CC(=O)OCCOCCOCCOC(C)=O,outcome,[1],inactive
same,outcome,[2],inactive
same,AC50,[9],33.4 µM (active)
Cc1cccc(C)c1O,outcome,[1],inactive
same,outcome,[2],inactive
same,outcome,[9],inactive
O=C(N[C@@H](Cc1ccccc1)[C@@H](O)C(=O)N1C[C@@H](O)[C@@H](O)C1)c1cc2cc(Cl)ccc2[nH]1,outcome,[2],inactive
same,outcome,[8],inactive
Nc1ccc(S(=O)(=O)c2ccc(N)cc2)cc1,outcome,PGR (gene 5241),inactive
CC(C)c1ccc(C(=O)N=C(N)N)cc1S(C)(=O)=O,outcome,[1],inactive
same,outcome,[2],inactive
same,outcome,[9],inactive
CCCCCCCCCCCCCCCCCC(=O)O,AC50,[4],0.608 µM (active)
NCCO,outcome,[5],inactive
CCOC(=O)C(C)(C)Oc1ccc(Cl)cc1,outcome,[1],inactive
same,outcome,[2],inactive
same,outcome,PGR (gene 5241),inactive
same,outcome,[7],inactive
same,outcome,[8],inactive
CCCCC(CC)COC(=O)CC(C(=O)OCC(CC)CCCC)S(=O)(=O)O (centres undefined),outcome,[1],inactive
same,AC50,PGR (gene 5241),18.7 µM (active)
same,AC50,[8],5.89 µM (active)
same,AC50,[9],1.03 µM (active)
COc1ccc2c(c1)c(CC(=O)O)c(C)n2C(=O)c1ccc(Cl)cc1,outcome,[5],inactive
COCCOC[C@H](CC1(C(=O)NC2CCC(C(=O)O)CC2)CCCC1)C(=O)Oc1ccc2c(c1)CCC2 (some centres undefined),outcome,[1],inactive
same,outcome,[2],inactive
same,outcome,PGR (gene 5241),inactive
COc1ccc(C)cc1N,outcome,[5],inactive
CCCCc1ccc2c(n1)[C@@H](c1ccc(OC)cc1C[C@H](C)C(=O)O)[C@H](C(=O)O)[C@H]2c1ccc2c(c1)OCO2,outcome,[1],inactive
same,outcome,[8],inactive
CN[C@H]1CC[C@@H](c2ccc(Cl)c(Cl)c2)c2ccc(S(N)(=O)=O)cc21,outcome,PGR (gene 5241),inactive
CC(CO)OC(C)CO (centres undefined) (tested in a mixture with another compound),outcome,[4],inactive
same,outcome,[9],inactive
